Source: the supplement of paper PMC9948646
Values without a mark were called inactive.

test system: gramicidin D channels in DC22:1PC lipid vesicles (bilayer-modifying potency); assay: initial Tl+ fluorescence quench rate relative to no-drug control (NormRate, gramicidin monomer-dimer shift) (ratio (fold of control)); higher = stronger bilayer-modifying effect (equilibrium shifted toward conducting dimers), active = 1.5 or more; conditions: 10 µM; lipid concentration 50 µM; temperature: 25 °C
Method: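 Stopped-flow fluorescence quench assay: ANTS-loaded DC22:1PC large unilamellar vesicles doped with gramicidin D (1:2000), 50 µM lipid, equilibrated 10 min with 10 µM drug (0.1% DMSO), mixed with Tl+ quench buffer at 25°C. Initial quench rate (Tl+ influx) was fitted with a modified stretched exponential and normalised to the no-drug control rate (NormRate); duplicates from two independent LUV preparations (triplicates for 7 drugs).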

**Q.** CCCc1ccc(S(=O)(=O)Nc2ccc(CN3CCN(CC4CC4)CC3)cc2)cc1 was tested. Which “initial Tl+ fluorescence quench rate” value did it give?
**A.** Its value is 1.42.

**Q.** CC(C)/N=c1\cc2n(-c3ccc(Cl)cc3)c3ccccc3nc-2cc1Nc1ccc(Cl)cc1 was tested. Which “initial Tl+ fluorescence quench rate” value did it give?
**A.** Its value is 5.63 (active).

**Q.** Which “initial Tl+ fluorescence quench rate” value does the source give for N#CCN(CCCCN1CCN(c2ccc(F)cc2)CC1)C(=O)OCc1ccccc1 here?
**A.** The value was 1.5.

**Q.** For O=C(CN1CCOCC1)Nc1ccc2ncnc(Nc3ccc(OCc4cccc(F)c4)c(Cl)c3)c2c1, which “initial Tl+ fluorescence quench rate” value is on record?
**A.** The value was 6.71 (active).

**Q.** How did the “initial Tl+ fluorescence quench rate” value turn out when CC[C@H](NC(=O)c1ccccc1NC(=O)c1ccc(C)cc1)C(=O)OC was run?
**A.** Its value is 1.32.

**Q.** COc1ccc(C2=NN(C3CCCCCC3)C(=O)C2(C)C)cc1OCc1ccccn1 was tested. Which “initial Tl+ fluorescence quench rate” value did it give?
**A.** The value was 1.8 (active).

**Q.** For CC(C)n1ncc2c(C(=O)NC[C@H](c3cccs3)N3CCOCC3)cc(-c3ccccc3)nc21, which “initial Tl+ fluorescence quench rate” value is on record?
**A.** The value was 2.74 (active).

**Q.** With CCn1ncc2c(NC3CCOCC3)c(CNC(=O)c3ccnn3C)c(C)nc21 as the compound, how does the “initial Tl+ fluorescence quench rate” value read?
**A.** The value was 1.07.

**Q.** For Cc1nc(-c2ccccn2)nc(N(C)CCc2ccccc2)c1Cl, which “initial Tl+ fluorescence quench rate” value is on record?
**A.** Its value is 2.23 (active).

**Q.** With Cc1cc2ccccc2n1CC(=O)N1C[C@@H](C(=O)N2CCCCC2)Oc2ccccc21 as the compound, how does the “initial Tl+ fluorescence quench rate” value read?
**A.** The value was 1.72 (active).

**Q.** CCCCOC(=O)Nc1cc2nc(C3CCCCC3)[nH]c2cc1N1CCCC1 was tested. Which “initial Tl+ fluorescence quench rate” value did it give?
**A.** The value was 1.33.

**Q.** How did the “initial Tl+ fluorescence quench rate” value turn out when Cc1ccc2nc(Cl)c(CNCc3cccs3)cc2c1 was run?
**A.** The value was 1.03.

**Q.** O=C([C@@H](Cc1c[nH]c2ccccc12)NS(=O)(=O)c1ccc(Cl)cc1)N1CCCCC1 was tested. Which “initial Tl+ fluorescence quench rate” value did it give?
**A.** Its value is 4.26 (active).

**Q.** With CC[C@H](C)NC(=O)c1ccc(NC(=O)C2(c3ccccc3)CCCC2)cc1 as the compound, how does the “initial Tl+ fluorescence quench rate” value read?
**A.** The value was 1.75 (active).

**Q.** Which “initial Tl+ fluorescence quench rate” value does the source give for c1cncc(NCc2ccc(-c3cc4ccncc4cc3OC3CCNCC3)s2)c1 here?
**A.** Its value is 1.32.

**Q.** For COc1cccn2c(C(=O)N3CCCCC3)c(C(F)(F)F)nc12, which “initial Tl+ fluorescence quench rate” value is on record?
**A.** The value was 1.08.

**Q.** How did the “initial Tl+ fluorescence quench rate” value turn out when COc1ccc(CCN2CCC(NCc3cccc(N(C)C)c3)CC2)cc1 was run?
**A.** Its value is 1.07.

**Q.** For CC1(C)Cc2c(c(N3CCOCC3)nc3snc(Br)c23)CO1, which “initial Tl+ fluorescence quench rate” value is on record?
**A.** The value was 1.26.

**Q.** How did the “initial Tl+ fluorescence quench rate” value turn out when CC(C)(C)CN1C(=O)C(c2ccccc2)(c2ccccc2)N=C1N was run?
**A.** Its value is 2.96 (active).

**Q.** For NS(=O)(=O)c1cccc(-c2ccc3ncc(N4CCOCC4)nc3c2)c1, which “initial Tl+ fluorescence quench rate” value is on record?
**A.** The value was 1.41.

**Q.** O=C(CCC1CCCCC1)Nc1cccc(-c2nnc(-c3ccco3)o2)c1 was tested. Which “initial Tl+ fluorescence quench rate” value did it give?
**A.** Its value is 1.57 (active).

**Q.** For FC(F)(F)c1ccc(N(c2cccnc2)C2CCN(c3ccc(C(F)(F)F)cn3)CC2)cc1, which “initial Tl+ fluorescence quench rate” value is on record?
**A.** The value was 1.56 (active).

**Q.** Which “initial Tl+ fluorescence quench rate” value does the source give for O=C(NCCc1ccn(-c2ccccc2)n1)C1CCCCC1 here?
**A.** The value was 1.05.

**Q.** Which “initial Tl+ fluorescence quench rate” value does the source give for O=C(Cn1ccnc1[N+](=O)[O-])NCc1ccccc1 here?
**A.** Its value is 1.01.

**Q.** With C[C@@H](Oc1ccccc1)C(=O)Nc1nc(-c2ccccn2)cs1 as the compound, how does the “initial Tl+ fluorescence quench rate” value read?
**A.** Its value is 1.29.

**Q.** O=C(Nc1ccc(N2CCNCC2)cc1)c1ccn2ncc(-c3cccc(Cl)c3)c2n1 was tested. Which “initial Tl+ fluorescence quench rate” value did it give?
**A.** Its value is 2.57 (active).

**Q.** How did the “initial Tl+ fluorescence quench rate” value turn out when COc1ccc([C@H]2CC(c3cccs3)=NN2C(=O)c2ccco2)cc1OC was run?
**A.** The value was 1.86 (active).

**Q.** Which “initial Tl+ fluorescence quench rate” value does the source give for C[C@@H]1[C@H](O)[C@@H](C)/C=C/C=C/C=C/C=C/C=C/C=C/C=C/[C@H](O[C@@H]2O[C@H](C)[C@@H](O)[C@H](N)[C@@H]2O)C[C@@H]2O[C@](O)(C[C@@H](O)C[C@@H](O)[C@H](O)CC[C@@H](O)C[C@@H](O)CC(=O)O[C@H]1C)C[C@H](O)[C@H]2C(=O)O here?
**A.** Its value is 1.03.

**Q.** For O=C(NCc1nnc2n1CCCCC2)c1ccc(-c2ccc(F)cc2)o1, which “initial Tl+ fluorescence quench rate” value is on record?
**A.** The value was 1.08.

**Q.** For Cc1ccc(Oc2ccc(NC(=O)CNc3ccccc3N3CCCC3=O)cc2)cc1, which “initial Tl+ fluorescence quench rate” value is on record?
**A.** Its value is 4.66 (active).

**Q.** CCCCc1ccc(NC(=O)Nc2ccc(O[C@H]3CCCC[C@@H]3N(C)c3ccccc3)c(F)c2)cc1 was tested. Which “initial Tl+ fluorescence quench rate” value did it give?
**A.** Its value is 1.35.

**Q.** Which “initial Tl+ fluorescence quench rate” value does the source give for Cc1cc2nc(NC(=O)C(C)(C)C)nc(Cl)c2n1Cc1ccc(Cl)cc1 here?
**A.** Its value is 1.77 (active).

**Q.** Cc1cc(C)cc(COc2ccc3c(C)c(CCC(=O)O)c(=O)oc3c2C)c1 was tested. Which “initial Tl+ fluorescence quench rate” value did it give?
**A.** The value was 2.64 (active).

**Q.** How did the “initial Tl+ fluorescence quench rate” value turn out when O=C(Nc1nc(-c2ccccn2)cs1)c1cncn1-c1ccccc1 was run?
**A.** The value was 1.1.

**Q.** How did the “initial Tl+ fluorescence quench rate” value turn out when CCN(CC)CCCCCCNc1cc(OC)cc2c(C)ccnc12 was run?
**A.** Its value is 1.45.

**Q.** Which “initial Tl+ fluorescence quench rate” value does the source give for COc1ccc(C2=NN(C3CCCCCC3)C(=O)[C@@H]3CC=CC[C@H]23)cc1OCCCCOc1ccc(-c2nn[nH]n2)cc1 here?
**A.** Its value is 8.03 (active).

**Q.** Which “initial Tl+ fluorescence quench rate” value does the source give for CC(C)(CN)c1nc(-c2ccc(Cl)c(O)c2)c(-c2ccnc(N)n2)[nH]1 here?
**A.** Its value is 1.15.

**Q.** Which “initial Tl+ fluorescence quench rate” value does the source give for CCc1ccccc1-n1c(C)cn2c3c(=O)n([C@@H](C(=O)OC)C(C)C)c(=O)n(C)c3nc12 here?
**A.** The value was 1.2.
